# Source: PubChem (National Center for Advancing Translational Sciences (NCATS))
# In the library only some 3% were active in any assay of this set; here they are far more common.
# DRD3 agonist – activates the human D3 dopamine receptor | D3R DiscoveRx beta-arrestin cells, luminescence, 90 min | max activation, % | 0.58% of 410,000 active | AID 652048; in the data active means max activation above about 30%; further: 0% is about no effect
# Target sequence (P35462 whole entry, looked up): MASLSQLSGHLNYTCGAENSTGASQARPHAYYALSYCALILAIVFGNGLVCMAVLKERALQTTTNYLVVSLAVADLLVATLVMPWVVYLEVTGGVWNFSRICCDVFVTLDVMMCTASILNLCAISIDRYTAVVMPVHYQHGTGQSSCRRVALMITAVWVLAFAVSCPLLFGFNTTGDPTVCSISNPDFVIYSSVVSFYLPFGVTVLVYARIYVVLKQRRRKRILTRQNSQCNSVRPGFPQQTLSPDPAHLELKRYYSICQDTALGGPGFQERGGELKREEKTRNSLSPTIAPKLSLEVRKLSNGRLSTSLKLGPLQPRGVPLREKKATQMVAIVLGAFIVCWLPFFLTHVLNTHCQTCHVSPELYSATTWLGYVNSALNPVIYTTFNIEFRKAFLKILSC
#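 Agonist mode: compounds and dopamine controls were applied to plated cells for 90 min at 37 degrees C after an overnight attachment at 1500 cells/well. Luminescent read-out followed 30 - 60 minutes at room temperature with DiscoveRx detection reagent.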
# Nrf2 ARE act – activates Nrf2 signaling; Potency, µM (top dose mostly 46.1 µM), without a hit: top-dose activation, hits mostly activators; AID 624171; 0.31% of 410,000 active; AREc32 ARE-luciferase reporter (MCF7-derived line), luminescence, 24 h; further: potency means the concentration at half of the fitted maximal effect; % of control where 0% means no effect; nearly all actives have a fitted effect of over 65% in size
#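 AREc32 cells carrying an ARE-driven firefly luciferase reporter were seeded at 1000 cells/well in OPTI-MEM with 5% FBS, then exposed to compound for 24 hr at 37 deg C. Luminescence was read with Steady-Glo after 30 min at RT.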
# Glioma ERSR ind – inducers of ER stress response in human glioma cells; U87-MG GRP78 promoter luciferase reporter, 16 h; AID 602332; 0.02% of 420,000 active; Potency, µM, inactives show at the top dose activation, most hits filed as activators; further: potency means the concentration at half of the fitted maximal effect; series mostly up to about 76 µM; % of control where 0% means no effect; nearly all actives have a fitted effect of over 35% in size
#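 Stably transfected U87-MG human glioma cells carrying a GRP78-based luminescent sensor were seeded at 1000 cells/well, pin-dosed with compounds and incubated 16 h. Luciferase reagent was then added, and end-point luminescence was read after 10 min at room temperature.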
# D3 antag – antagonists of human D3 dopamine receptor | P35462 | D3R cells, DiscoveRx beta-arrestin luminescence, antagonist mode; stronger effect = lower value | max response, negative = inhibition, % | 2.5% of 360,000 active; in the data active means max response below about -50%; inconclusive means no clear call, values can overlap the other calls; further: on the % scale 0 is the no-effect control and ±100 the full control effect
#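 Cells expressing the human receptor were seeded at 1500 cells/well, incubated overnight at 37 degrees C in 5% CO2, then exposed to library compounds with dopamine controls for 90 minutes at 37 degrees C before luminescent detection.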
# Numbers without * were called inactive; u = inconclusive; x = no result shown. Unless noted, the call rests on the fitted dose curve; in most records, active means well fitted curve in the direction sought with a large enough effect; inconclusive means small, poorly fitted or top-dose-only effect, or another doubt; inactive means no such curve, though single readings can be large; an effect the other way counts as inactive or inconclusive.
SMILES,DRD3 agonist,Nrf2 ARE act,Glioma ERSR ind,D3 antag
Cc1cc(C)nc(NC(=O)c2cccs2)n1,4,7%,-3%,0
COc1cccc(C(=O)N2CCN(Cc3ccc4c(c3)OCO4)CC2)c1OC,-3,0%,-4%,-67*
O=C1NC(c2ccccc2)=C(c2nc3ccccc3s2)C(c2ccc(F)cc2)N1 (configuration not stated),14,3%,-1%,-56*
Cn1c(=O)[nH]c(=O)c2c1nc(Br)n2CCOc1ccccc1,4,17%,4%,-53*
CCN1CCN(C(=O)c2ccc(Sc3ccccc3Cl)c([N+](=O)[O-])c2)CC1,-8,1%,-5%,u
COCCN(C(=O)COC(=O)/C=C/c1ccc(OC)c(OC)c1)c1c(N)n(Cc2ccccc2)c(=O)[nH]c1=O,-3,0%,-5%,-69*
CSCCC(NC(=O)c1ccc(Cl)cc1Cl)C(=O)N(C)Cc1nc2ccccc2c(=O)[nH]1 (configuration not stated),-8,5%,-4%,-51*
COc1ccc(-n2c(=O)c3ccc(C(=O)NCc4ccc(C)cc4)cc3n(CC(=O)Nc3ccc(F)cc3)c2=O)cc1,5,0%,2%,x
Fc1ccc(-n2cc(CNCCc3ccccn3)c(-c3ccccc3Cl)n2)cc1,-39,6%,-1%,-86*
O=C(Cn1c(=O)oc2cc(S(=O)(=O)N3CCCC3)ccc21)N1CCN(c2ccccc2)CC1,-8,0%,-1%,-58*
Cc1ncc2c(c1CNC(=O)c1ccc3c(c1)OCO3)CCN(C(=O)c1scc3c1CCCC3)C2,x,x,-5%,x
CC(Oc1ccccc1)C(=O)Nc1ccc(C(N)=O)cc1 (configuration not stated),-31,0%,0%,u
O=C(C[C@H]1C/C=C\CC[C@@H](Cc2ccc(F)cc2)C(=O)OC[C@H]2CCCN2C1=O)N[C@H](CO)Cc1ccccc1,32*,3%,-2%,-8
CC(C)(C)C(=O)Nc1ccc2nc(SCC(=O)N3CCc4ccccc43)sc2c1,6,1%,0%,x
COc1ccc(S(=O)(=O)NCc2cccn2Cc2cc(C)ccc2C)cc1OC,1,3%,-3%,x
CCCN(CCC)CCNC(=O)C1CCCN(S(=O)(=O)c2ccc3c(c2)oc(=O)n3C)C1 (configuration not stated),46*,0%,-5%,-18
COc1cccc(Cc2nc3ccccc3nc2SCC(=O)Nc2cccc(C)c2)c1,6,0%,1%,x
CCCCC(=O)Nc1cccc(NC(=O)c2ccccc2Br)c1,1,0%,-4%,-61*
COc1ccc(CN2CCOc3ccc(CN4CCC(O)CC4)cc3C2)c(OC)c1OC,x,x,0%,x
CCCOc1ccc(OCCOCCN2CCc3ccccc3C2)cc1,-3,0%,3%,-70*
CCOc1cc(/C=C2\CN(CC)C/C(=C\c3ccc(O)c(OCC)c3)C2=O)ccc1O,-22,u,-19%,u
Cc1cc2nc(N3C(=O)CNC3=S)sc2cc1C,-11,15%,-6%,-67*
O=C(COC(=O)c1cccc(S(=O)(=O)N2CCc3ccccc3C2)c1)NCc1ccco1,-13,3%,-1%,-26
C=C(C)COc1cc2oc(=O)c(CC(=O)N3C[C@H]4C[C@@H](C3)c3cccc(=O)n3C4)c(C)c2cc1Cl,33*,3%,0%,-21
CCOC(=O)Cc1ccc(Nc2nc(NC)nc3ccsc23)cc1,-23,6%,-3%,-78*
SMILES,DRD3 agonist,Nrf2 ARE act,Glioma ERSR ind,D3 antag
CC(C)N1CC(C(=O)Nc2ccc(Cl)c(Cl)c2)CC1=O (configuration not stated),72*,0%,1%,-24
COc1cc(-c2c(-c3ccsc3)sc3ccccc23)cc(OC)c1OC,12,4%,-3%,38
CCOc1ccc(NC(=O)Cc2c(O)c3ccccc3[nH]c2=O)cc1,-13,0%,-3%,-63*
O=C(NCCc1nnc2n1CCN(Cc1ccc3c(c1)CCO3)CC2)c1ccco1,x,x,-8%,x
CN1/C(=C/C=C/c2n(C)c3cc([N+](=O)[O-])c([N+](=O)[O-])cc3[n+]2C)C(C)(C)c2ccccc21,-9,5%,-9%,-57*
COc1ccccc1NC(=O)C(=O)/C=C(\O)c1ccccc1,21,28%,-7%,-8
Oc1ccc(Cl)cc1CNCc1ccc(F)cc1,-43,11%,-1%,-81*
Cc1ccccc1N1CCN(CCN2C(=O)CC(=C3c4ccccc4-c4ccccc43)C2=O)CC1,-5,0%,-2%,-65*
O=C1CC2(CCCC2)CC(=O)N1CCCCN1CCN(c2ncccn2)CC1,-89,0%,-1%,-100*
Cc1c(NC(=O)Nc2ccc(Cl)c(Cl)c2)sc(=S)n1C,-26,21%,-2%,-73*
Cc1ccc(NC(=O)Cn2nnc(-c3ccccc3)n2)c(C)c1,7,-1%,0%,x
Cc1ccc(NC(=O)CS(=O)CC(=O)N(CC(=O)NC(C)(C)C)c2cccc(C)c2C)cc1 (configuration not stated),32*,0%,-1%,2
Cc1cccn2c(=O)c3cc(C(=O)NCCc4ccccc4)c(=N)n(Cc4ccco4)c3nc12,-16,u,-6%,-100*
Cc1c(C(=O)NCc2ccc3c(c2)OCO3)cnn1-c1ncc2c(n1)-c1ccccc1CC2,x,x,3%,x
COc1ccc(C(=O)C2CCCN(Cc3cccn3-c3ccccn3)C2)cc1F (configuration not stated),-2,0%,-4%,-1
C#CCN(C[C@@H]1[C@@H](OC(=O)NC2CCCC2)[C@@H](OC(=O)NC2CCCC2)Cn2c(=O)ccc(=O)n21)S(=O)(=O)c1ccc(C)cc1,-13,-6%,-13%,-64*
CSCCC(NC(=O)[C@H](Cc1c[nH]c2ccccc12)NC(=O)CNC(=O)[C@H](CCSC)NC(=O)[C@H](Cc1ccc(OS(=O)(=O)O)cc1)NC(=O)[C@@H](N)CC(=O)O)C(=O)N[C@@H](CC(=O)O)C(=O)N[C@@H](Cc1ccccc1)C(N)=O (some centres not stated),x,x,-2%,x
Cc1ccc(N=c2ssnc2Cl)cc1,15,8%,2%,-27
CN1CCN(C(=S)c2cn(Cc3ccc(Br)cc3)c3ccccc23)CC1,-8,5%,-1%,-88*
COc1ccccc1/C=C/C=N/N1CCN(Cc2ccccc2)CC1,3,0%,-5%,-5
CCCCCCc1cc2cc(C(=O)OCC)c(=O)oc2cc1O,4,-1%,-2%,5
CCc1c(C)nc2cc(-c3cc(OC)cc(OC)c3)nn2c1N1CCCC1,31*,7%,-1%,10
COc1ccc(C(=O)NC(=S)Nc2cc3oc4ccccc4c3cc2OC)cc1,31*,6%,0%,35
COc1cc(N)c(Cl)cc1C(=O)NC1CCN(Cc2ccccc2)CC1,-96,0%,0%,-108*
O=C(NCc1ccc(F)cc1)c1cc(C2CCCCN2S(=O)(=O)c2cccs2)on1 (configuration not stated),-2,4%,-2%,-17
SMILES,DRD3 agonist,Nrf2 ARE act,Glioma ERSR ind,D3 antag
CC1CC=CC2C1C(=O)N(Cc1ccccc1)C2c1ccc(F)c(-c2ccc(N(C)C)cc2)c1 (configuration not stated),x,x,-5%,x
CN1[C@H](CC(=O)c2ccccc2)CCC[C@H]1C[C@@H](O)c1ccccc1,x,x,-6%,x
O=C(O)c1cc(N=Nc2ccc(-c3ccc(N=Nc4ccc(O)c(C(=O)O)c4)cc3)cc2)ccc1O,x,x,1%,x
Cn1nnnc1Sc1ncnc2scc(-c3ccc(F)cc3)c12,5,u,-16%,-57*
Cc1nn(C)c(Cl)c1S(=O)(=O)N(Cc1ccco1)c1ncnc2nc[nH]c12,x,x,-2%,x
O=[N+]([O-])c1ccc(CN2CCN(c3ccc(F)cc3)CC2)o1,-1,0%,-1%,-4
